Only some compounds are listed: those with a hit (about 3.9% of all), similar ones and a draw of the others.
AHR act = human AHR activation; P35869; AHR-responsive luciferase reporter cells, luminescence; activation, % at 5 µM; hit rate 2.5% among 320,000; AID 2796; in the data active = activation above about 47%;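 note: 0% = vehicle wells and 100% = reference agonist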
HIF act = HIF pathway transcriptional activation. hit rate 0.32% among 300,000. activation, % at 7.5 µM (by protocol). U2OS HRE-luciferase reporter, luminescence; normalized: DMSO 0%, desferrioxamine 100%. AID 1910;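 active = mean activation of at least 10% of the iron chelator positive control signal, with at least half of replicates also reaching 10%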
CR mimetic SO = lowers age-related superoxide in aged yeast cells | AID 2690 | hit rate 0.18% among 330,000 | superoxide response (% of plate mean), % at 10 µM | S. cerevisiae aged cells, superoxide DHE fluorescence; hits give low values;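 active = superoxide response under a set limit, about three screen SD below normal, cut at about 65% in these data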;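 note: yeast aged for seven days with compound at 30 °C before DHE staining; 100% = average MFI of all compound-treated wells on the plate with controls excluded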
PLC-beta3 inh = PLC-beta3 (human) inhibition, primary screen; hit rate 0.18% among 370,000; inhibition, % at 12.2 µM; Purified PLC-beta3, fluorogenic substrate, fluorescence; AID 720704; in the data active = inhibition above about 11%;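 note: 0% = median of compound wells on plate and 100% = full blocker control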
sPLA2-III inh = Inhibits HGIII-sPLA2 liposome hydrolysis, primary screen. Q9NZ20. QFRET BODIPY PC-A2 liposome hydrolysis, fluorescence. inhibition, % at 12.2 µM. hit rate 0.56% among 370,000. AID 743126;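 active = inhibition above mean plus 3 SD of compounds lying within the high and low control bounds, cut at about 19% in these data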;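 note: 0% = median of test compound wells and 100% = no enzyme DMSO wells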
PLCg1 inh = PLC-gamma1 (human) inhibition, primary screen. hit rate 0.84% among 370,000. purified PLC-gamma1, fluorogenic substrate, fluorescence. P19174. inhibition, % at 12.2 µM; in the data active = inhibition above about 9.5%
sPLA2 confirm = human GIII-sPLA2 inhibition, confirmation; shares compounds with sPLA2-III inh; recombinant hGIII-sPLA2, BODIPY PC-A2 QFRET fluorescence; inhibition, % at 12.2 µM; hit rate 34% among 2,000;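 active = mean inhibition across triplicates above the hit cutoff set in the earlier primary screen, cut at about 19% in these data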;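 note: 0% = enzyme with DMSO and 100% = DMSO wells lacking enzyme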
BODIPY interf = optically interferes with 535nm fluorescence in sPLA2 counter-screen | shares compounds with sPLA2-III inh | BODIPY FL product fluorescence interference, QFRET | inhibition, % at 12.2 µM | hit rate 8.5% among 2,000 | AID 743282;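 active = average inhibition above the solvent-only control mean plus 3 SD, cut at about 6% in these data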;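 note: 0% = DMSO with substrate plus product and 100% = DMSO with substrate alone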
BODIPY interf DR = 535nm optical interference dose response, HGIII-sPLA2 counter-screen; shares compounds with sPLA2-III inh; BODIPY FL product fluorescence interference, cell-free; IC50, µM; 240 tested, under 10 active;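 active = IC50 at or below 10 µM; inactive = IC50 above 10 µM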
* hit, by the source's call.

CN(C)c1ccc(NC(=O)Nc2nc(C(N)C3CCCCC3)cs2)cc1 (stereo not given) was read as PLC-beta3 inh -9.3, sPLA2-III inh 20.3*, PLCg1 inh -1.2, sPLA2 confirm 23.4* and BODIPY interf -7.3.
Screening COC(=O)C1CN(Cc2cn(Cc3ccc(F)cc3)nn2)CCS(=O)(=O)N1Cc1ccccc1 (stereo not given) returned PLC-beta3 inh 3.0, sPLA2-III inh -3.7 and PLCg1 inh -0.3.
CNc1nc(-c2ccccc2)nc(-c2ccccc2)c1C#N was read as AHR act 16.4, HIF act 0.1, CR mimetic SO 112.2, PLC-beta3 inh 0.5, sPLA2-III inh 19.6*, PLCg1 inh 3.4, sPLA2 confirm -3.7 and BODIPY interf -5.1.
For COC(=O)C[C@H]1CC[C@@H]2[C@H](COc3ccc(NC(=O)C(C)C)cc3C(=O)N2C)O1 the results were PLC-beta3 inh 3.9, sPLA2-III inh 19.2*, PLCg1 inh 7.8, sPLA2 confirm -0.5 and BODIPY interf -5.9.
For Cc1noc(C)c1C(=O)N1CCC(n2nnc3ncccc32)CC1 the results were PLC-beta3 inh -0.7, sPLA2-III inh 0.6 and PLCg1 inh 1.4.
For CC(C)(C)NC(=S)NCCc1ccccc1 the results were AHR act 26.4, HIF act 3.7, CR mimetic SO 95.1, PLC-beta3 inh 2.7, sPLA2-III inh 20.1*, PLCg1 inh -0.7, sPLA2 confirm 24.1* and BODIPY interf -4.6.
O=C(Nc1ccc(Cl)cc1C(=O)N1CCOCC1)c1ccco1 was read as AHR act -1.2, HIF act -0.3, CR mimetic SO 99.8, PLC-beta3 inh -4.0, sPLA2-III inh 19.9*, PLCg1 inh 6.2, sPLA2 confirm 2.0 and BODIPY interf -4.3.
Screening O=C(c1cccc(Br)c1)N1CCC(Oc2cccnc2)CC1 returned PLC-beta3 inh 3.5, sPLA2-III inh -1.4 and PLCg1 inh 3.7.
Screening CCCCOC(=O)CCN1C(=O)/C(=C2\SC(=S)N(CCC(=O)OCCCC)C2=O)SC1=S returned AHR act -0.8, HIF act -0.1, CR mimetic SO 100.5, PLC-beta3 inh -1.7, sPLA2-III inh 21.6*, PLCg1 inh 3.2, sPLA2 confirm -6.5 and BODIPY interf -2.3.
COCCn1c(-c2ccccc2)csc1=Nc1cccnc1 was read as AHR act 14.4, HIF act 0.5, CR mimetic SO 90.7, PLC-beta3 inh 0.9, sPLA2-III inh -1.3 and PLCg1 inh 1.0.
O=c1cc(CO)occ1OCc1cccc(F)c1 was read as AHR act -0.6, HIF act 0.0, CR mimetic SO 95.9, PLC-beta3 inh 6.7, sPLA2-III inh 1.1 and PLCg1 inh 8.8.
Screening COc1cc(CCC(=O)OCC(=O)N2CCc3ccccc32)cc(OC)c1OC returned AHR act 0.8, HIF act -2.4, CR mimetic SO 100.6, PLC-beta3 inh -2.2, sPLA2-III inh -1.6 and PLCg1 inh 2.3.
COc1cccc(-c2csc(NNC(=O)c3cccs3)n2)c1 was read as AHR act 25.1, HIF act -0.2, CR mimetic SO 96.4, PLC-beta3 inh -5.7, sPLA2-III inh 22.6*, PLCg1 inh -3.6, sPLA2 confirm 44.7* and BODIPY interf 7.3*.
`Fc1ccc2nc(Nc3ccccc3)sc2c1` gave AHR act 26.0, HIF act 4.0, CR mimetic SO 86.4, PLC-beta3 inh 0.1, sPLA2-III inh -19.1 and PLCg1 inh 0.7.
Screening COC(=O)[C@@]12CCCCC3=C1N(CCC3)C(=O)[C@H]2CC(=O)NCC12CC3CC(CC(C3)C1)C2 returned PLC-beta3 inh -0.9, sPLA2-III inh 0.8 and PLCg1 inh -2.8.
Screening NC(c1csc(Nc2ncccn2)n1)C1CCCCC1 (stereo not given) returned PLC-beta3 inh -0.3, sPLA2-III inh 22.9*, PLCg1 inh -0.2, sPLA2 confirm 3.0 and BODIPY interf -13.0.
CCOC(=O)c1c(C)[nH]c(C(=O)COC(=O)COc2ccccc2C=O)c1C was read as AHR act 13.7, HIF act 0.2, CR mimetic SO 86.7, PLC-beta3 inh -4.5, sPLA2-III inh 19.9*, PLCg1 inh 3.9, sPLA2 confirm 3.4 and BODIPY interf -14.2.
For Cc1nc2ccccc2n1CSc1ccccc1 the results were AHR act -4.6, CR mimetic SO 112.5, PLC-beta3 inh 1.4, sPLA2-III inh 20.7*, PLCg1 inh 5.1, sPLA2 confirm 1.6 and BODIPY interf -10.2.
`CCCCC(=O)NC(c1ccccc1OC)c1ccc2cccnc2c1O` (stereo not given) gave AHR act 1.8, HIF act 62.9*, CR mimetic SO 87.5, PLC-beta3 inh -15.0, sPLA2-III inh 30.7*, PLCg1 inh -8.7, sPLA2 confirm 27.7*, BODIPY interf -11.4 and BODIPY interf DR >122.
Cc1ccn(C(=O)c2ccc(NC(=O)CC(C)C)cc2)n1 was read as AHR act 0.7, HIF act 0.4, CR mimetic SO 98.0, PLC-beta3 inh 6.5, sPLA2-III inh 19.3*, PLCg1 inh 4.5, sPLA2 confirm 2.7 and BODIPY interf -0.7.
Screening CCOC(=O)c1[nH]c(=S)n(-c2ccccc2)c1C(=O)OCC returned PLC-beta3 inh -5.0, sPLA2-III inh 24.7*, PLCg1 inh -1.8, sPLA2 confirm 18.4 and BODIPY interf 0.3.
`CC[C@H](C)[C@@H](CN[C@H](C)CNC)NCCC(c1ccccc1)c1ccccc1` gave AHR act 1.9, HIF act 0.0, CR mimetic SO 97.5, PLC-beta3 inh 1.0, sPLA2-III inh 26.3*, PLCg1 inh 5.4, sPLA2 confirm 3.7 and BODIPY interf -26.6.
Screening Cc1ccc(NC(=S)N2CCN(Cc3ccccc3)CC2)c(C)c1 returned AHR act 0.2, HIF act 0.3, CR mimetic SO 89.9, PLC-beta3 inh 0.5, sPLA2-III inh 21.2*, PLCg1 inh 0.5, sPLA2 confirm 14.4 and BODIPY interf -11.7.

Screens deposited in PubChem BioAssay by several laboratories.
